Screens deposited in PubChem BioAssay by National Center for Advancing Translational Sciences (NCATS).
Sfp inh – qHTS Assay for Inhibitors of Bacillus subtilis Sfp phosphopantetheinyl transferase (PPTase). 4'-phosphopantetheinyl transferase ffp (Bacillus subtilis), Q9F4F7. Biochemical Sfp PPTase activity, qHTS. Potency, µM, inactives show largest response in the series, negative = inhibition, actives largely listed as inhibitors. 310,000 compounds, 3.5% hits;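 note: the enzyme is Sfp with the accession as filed and its product quenches rhodamine fluorescence; potency is the fitted concentration of half-maximal effect; 0% = enzyme reaction without inhibitor and -100% = no enzyme wells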
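Buffer: 50 mM Hepes-Na pH 7.6, 10 mM MgCl2, 0.01% Nonidet P-40, 0.01% BSA. Enzyme 15 nM, pre-exposed to compound 15 min; substrates then added and fluorescence change tracked over 30 min.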
JMJD2E inh – qHTS Assay for Inhibitors of Human Jumonji Domain Containing 2E (JMJD2E); JMJD2E catalytic domain, FDH-coupled NADH fluorescence (FDH is formaldehyde dehydrogenase); 230,000 compounds, 1.6% hits; AID 2147, 2009; Potency, µM (series often up to 57.1 µM), for the others: at the top dose activity change, negative = inhibition, actives largely listed as inhibitors; Lysine-specific demethylase 4E (Homo sapiens), B2RXH2; active = well fitted inhibition curve with a large enough effect, not every such curve was filed as active; inconclusive = small, poorly fitted or top-dose-only effect, or another doubt; inactive = no such curve, though single readings can be large or run the other way;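 note: potency is the fitted concentration of half-maximal effect; 0% = wells with enzyme and -100% = buffer wells without enzyme; nearly all actives have a fitted effect of over 50% in size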
Target sequence (B2RXH2 1-337 limits assumed): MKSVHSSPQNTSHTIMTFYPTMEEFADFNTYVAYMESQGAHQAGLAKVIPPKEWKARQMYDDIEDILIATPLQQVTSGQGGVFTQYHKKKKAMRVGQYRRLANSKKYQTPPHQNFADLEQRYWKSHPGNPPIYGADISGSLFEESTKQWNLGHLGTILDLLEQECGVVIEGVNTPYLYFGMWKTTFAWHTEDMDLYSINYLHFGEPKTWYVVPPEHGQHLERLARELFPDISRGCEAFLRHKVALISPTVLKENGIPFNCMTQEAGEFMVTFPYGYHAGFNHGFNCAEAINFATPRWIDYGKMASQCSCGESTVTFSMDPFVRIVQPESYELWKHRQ
NPSR antagonist – qHTS Assay for Antagonists of the Neuropeptide S Receptor: cAMP Signal Transduction | Q6W5P4 | 220,000 compounds, 1% hits | Potency, µM (doses to about 38.3 µM), for the others: top-dose activity change, negative = inhibition, actives largely listed as inhibitors | AID 1461, 2008 | CHO-NPSR cells, cAMP TR-FRET, antagonist mode; note: potency is the fitted concentration of half-maximal effect; nearly all actives have a fitted effect of over 50% in size
ALDH1A1 block – qHTS Assay for Inhibitors of Aldehyde Dehydrogenase 1 (ALDH1A1). Potency, µM (top dose mostly 75.3 µM), for the others: at the highest dose activity, negative = inhibition, hits mostly inhibitors. AID 1030, 2008. Purified ALDH1A1, NADH fluorescence, propionaldehyde substrate. 220,000 compounds, 7.3% hits; active = well fitted inhibition curve with a large enough effect, not every such curve was filed as active; inconclusive = small, poorly fitted or top-dose-only effect, or another doubt; inactive = no such curve, though single readings can be large or run the other way;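 note: potency is the fitted concentration of half-maximal effect; plate controls were no enzyme wells and a reference inhibitor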
RGS12 GoLoco inh – qHTS Assay for Inhibitors of RGS12 GoLoco Motif Activity (Red Fluorophore); Gai1:RGS12 GoLoco peptide FP, rhodamine, 10 min; Potency, µM (titrated, usually from 61.6 µM), inactives show at the highest dose activity, negative = inhibition, actives largely listed as inhibitors; 230,000 compounds, 0.44% hits; AID 880, 2007; active = well fitted inhibition curve with a large enough effect, not every such curve was filed as active; inactive = no such curve, though single readings can be large or run the other way; note: potency is the fitted concentration of half-maximal effect; nearly all actives have a fitted effect of over 30% in size
Target sequence (P63096 whole entry, looked up): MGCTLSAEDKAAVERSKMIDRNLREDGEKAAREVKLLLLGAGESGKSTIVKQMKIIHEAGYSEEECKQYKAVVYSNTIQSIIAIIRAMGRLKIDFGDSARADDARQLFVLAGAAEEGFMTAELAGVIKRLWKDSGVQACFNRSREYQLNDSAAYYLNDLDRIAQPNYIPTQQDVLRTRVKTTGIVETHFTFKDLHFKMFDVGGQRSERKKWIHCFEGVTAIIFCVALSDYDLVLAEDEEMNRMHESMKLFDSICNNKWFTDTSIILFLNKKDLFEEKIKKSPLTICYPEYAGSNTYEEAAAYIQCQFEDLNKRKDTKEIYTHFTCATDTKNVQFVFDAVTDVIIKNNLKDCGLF
FBPA coupling cs – qHTS Assay for Inhibitors of Fructose-1,6-bisphosphate Aldolase from Giardia Lamblia: Coupling assay counterscreen. coupling enzyme system counterscreen, AmpLite Red fluorescence. activity change, negative = inhibition, % at 58.2 µM, hits read low. 290,000 compounds, 0.67% hits. AID 2472, 2010; in the data active = activity change below about -30%
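Counterscreen of the coupled detection system alone, without aldolase: glyceraldehyde-3-phosphate coupling enzymes plus AmpLite Red readout. Compounds at 57.5 uM final, 10 min RT preincubation, 20 min RT reaction, fluorescence 525/598 nm.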
* hit, by the source's call; ? = inconclusive; · = not tested or not shown; ! = a repeat was not active; [ ] = dose if it differs, or a comment. An excerpt weighted towards active compounds, which were near 8.5% of everything screened. Unless noted, calls come from the whole dose curve; as a rule, active = well fitted curve in the direction sought with a large enough effect; inconclusive = small, poorly fitted or top-dose-only effect, or another doubt; inactive = no such curve, though single readings can be large; an effect the other way counts as inactive or inconclusive. Unless noted, % is set by controls: 0 for no effect and ±100 for the full control effect.

SMILES	Sfp inh	JMJD2E inh	NPSR antagonist	ALDH1A1 block	RGS12 GoLoco inh	FBPA coupling cs
COC(=O)C[C@@](O)(CCC(C)(C)O)C(=O)O[C@@H]1C(OC)=C[C@]23CCCN2CCc2cc4c(cc2[C@@H]13)OCO4	7%	·	·	·	·	2
Cc1[nH]c(=O)n(C(C)(C)C)c(=O)c1Cl	19%	·	·	·	·	0
CCOC(=O)C(SP(=S)(OC)OC)c1ccccc1 (stereo unspecified)	?	·	·	·	·	1
COc1ccc(C(c2ccc(OC)cc2)C(Cl)(Cl)Cl)cc1	-6%	-4%	·	14µM*!	2%	-1
O=C(N[C@@H]1CN2CCC1CC2)c1cc(Cl)cc2[nH]cnc12	2%	·	·	·	·	-2
CC(O)C(C)OC(=O)[C@@H]1C[C@@H]2c3cccc4c3c(cn4C(C)C)C[C@H]2N(C)C1 (stereo partly specified)	?	?	-8%[46.1 µM]	1.8µM*!	6%	·
Oc1cccc(Cl)c1	·	·	·	2%	9%	·
COc1cc2c(cc1OC)[C@H](C)NCC2	15%	0%[25.5 µM]	·	3%[20.9 µM]	8%[21.6 µM]	0
CC[C@H]1CN2CC[C@@H]1C[C@H]2[C@@H](O)c1ccnc2ccc(OC)cc12	22%	?	·	?	-1%[21.6 µM]	3
O=C1C(I)=CC(=C(c2cc(I)c(O)c(I)c2)c2ccccc2C(=O)O)C=C1I	32µM*	·	·	·	·	·
CC/C(=N\Nc1ccccc1)c1c(O)[nH]c(=O)[nH]c1=O	6%	-1%	-1%	-1%	5%	-4
O=[N+]([O-])/C=C/c1ccccc1	·	·	·	-3%	-4%	·
CNCC(N)C(=O)O (stereo unspecified)	?	·	·	·	·	0
CCOc1cc(C=C2C(=O)NC(=O)NC2=O)cc([N+](=O)[O-])c1O	35µM*	8%	-5%	28µM*	-12%	-12
C=CCc1cc(C=C2C(=O)NC(=O)NC2=O)cc(OC)c1OCc1ccc(C(=O)O)cc1	56µM*	?	-24%	11µM*	-14%	12
O=S(=O)(Cl)c1ccccc1	·	·	·	?	3%	·
C[C@@H](O)CN(CCN(C[C@@H](C)O)C[C@@H](C)O)C[C@@H](C)O.O=[N+]([O-])O.[Cu]	·	·	·	?	-2%[14.2 µM]	·
OCC(CBr)(CBr)CBr	·	·	·	18µM*	5%	·
CC1(C)CC(=O)C2=C(C1)OC(N)=C([N+](=O)[O-])C2c1ccc(C#N)s1 (stereo unspecified)	35µM*	-28%	-23%	20µM*	-5%	-5
N#CCBr	·	·	·	-9%	-104%	·
CN(C)C(=S)SC(=S)N(C)C	11µM*	·	·	3.5µM*	1%	-1
CCOP(=S)(OCC)Oc1nc(Cl)c(Cl)cc1Cl	35µM*	-6%	·	?	-6%	1
CC1CC(O)[C@]2(O)[C@]13CC(=O)OC[C@@]2(C)[C@@](C)(O)C(=O)C3 (stereo partly specified)	4%	4%	·	-2%	-2%	2
OC(c1ccc(Cl)cc1)(c1ccc(Cl)cc1)C(Cl)(Cl)Cl	·	·	·	-5%	-4%	·
COc1cc(CCN)c(OC)c(OC)c1	·	·	·	8%[13.5 µM]	3%[14.2 µM]	·
SMILES	Sfp inh	JMJD2E inh	NPSR antagonist	ALDH1A1 block	RGS12 GoLoco inh	FBPA coupling cs
CCN=C=NCCCN(C)C	·	·	·	-1%[13.5 µM]	-1%[14.2 µM]	·
CCN(CC)c1ncnc2c1ncn2[C@@H]1O[C@@H](COP(=O)(O)OP(=O)(O)C(Br)(Br)P(=O)(O)O)[C@H](O)[C@H]1O	-15%	?	·	-6%	3%	6
ClC1=C(Cl)C(Cl)(Cl)C(Cl)=C1Cl	·	·	·	28µM*	4%	·
CC(=O)N1CN(C(C)=O)CN(C(C)=O)C1	12%	2%	15%	13%	2%	3
O=C(O)Cn1cc(/C=C2\C(=O)NC(=O)N(Cc3ccco3)C2=O)c2ccccc21	28µM*	?	9%	8.9µM*	127%	-6
COc1ccc(OCCOc2cccc(C=C3C(=O)NC(=O)NC3=O)c2)cc1	-86%	·	·	·	·	4
Cc1[nH]n(-c2ccccc2)c(=O)c1C(C[N+](=O)[O-])c1ccccc1Cl (stereo unspecified)	2%	-28%	-4%[46.1 µM]	?	3%	-8
O=c1[nH]c(=O)n(Cc2ccco2)c(O)c1C=NCc1ccco1	25µM*	-15%	-8%[46.1 µM]	10µM*	33%	-1
CN1CCc2nc3sc(C(=O)NC4CC4)c(N)c3cc2C1	32µM*	?	-56%	?	-61%	-25
C[C@@H]1Cc2c(Cl)cc(C(=O)N[C@H](Cc3ccccc3)C(=O)O)c(O)c2C(=O)O1	6%	·	·	·	·	10
Cc1cccn2c(=O)c(C=Nc3ccccc3)c(NCc3ccco3)nc12	50µM*	0%	-11%[46.1 µM]	?	·	-9
CC[C@@H](CO)NC(=O)[C@H]1C=C2c3cccc4c3c(cn4C)C[C@H]2N(C)C1	56µM*	?	?	?	-6%	-42*
Cc1ccc(-n2nc(C)c(C3C(C#N)=C(N)Oc4c3c(=O)oc3ccccc43)c2Cl)cc1 (stereo unspecified)	0%	8%	?	-6%	14%	-1
CN1Cc2c(ccc3c2OCO3)[C@@H]2[C@@H](O)Cc3cc4c(cc3[C@@H]21)OCO4	10%	4%[25.5 µM]	·	?	-2%[21.6 µM]	1
CCCCn1c(NS(=O)(=O)c2ccccc2)c(C(=O)OCC)c2nc3ccccc3nc21	9%	?	7%	?	2%	0
CC1=C2C(=O)[C@@H]3[C@@H](CC=C4C[C@@H](O)CC[C@@]43C)[C@H]2CC[C@@]12O[C@H]1C[C@H](C)CN[C@H]1[C@@H]2C	·	·	·	5%[13.5 µM]	9%[14.2 µM]	·
